The values below come from PubChem BioAssay (NCI).

Where “and” joins values, the source holds several entries; their conditions need not be identical. Equal values may be shown once. About 83,000 compounds went through this panel and 20% of them were active in at least one assay; those are over-represented in the sample as a whole.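 Compound tested at a single concentration for 48 hours in 96-well plates; a percent growth value below 10 was scored as active.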 Calls of active or inactive are those of the source.

The first test deals with NCI-H522 lung. In words: NCI-60 one-dose screen, 48 h (100 = growth as untreated, 0 = no growth, -100 = all killed). The conditions noted are these: 10 µM. How it is done:
Growth inhibition of the NCI-H522 human Non-Small Cell Lung tumor cell line is measured as a screen for anti-cancer activity. Cells are grown in 96 well plates and exposed to the test compound for 48 hours. Compounds are tested at a single concentration, which is 10^-5 M for most compounds. The reported endpoint is percent growth (GI% or GIPRCNT), where numbers from 0 - 100% represent growth inhibition, and numbers from -100% - 0 represent cell death. For example, a value of 40 represents 60% growth inhibition. A value of 0 means no net growth occurred over the course of the experiment. A value of -40 indicates 40% of cells at the beginning of the experiment died by the end of the experiment. A value of -100 means all cells are dead at the end of the experiment.
NCI-60 Human Tumor Cell Lines Screen was performed using the standard one-dose NCI protocol, which is described in more detail at https://dtp.cancer.gov/discovery_development/nci-60/default.htm.
Compounds with GIPRCNT values below 10 were considered active. Activity score was based on GIPRCNT using the following formula: […]
Score is 0 for GIPRCNT values of 100 or above, 50 for GIPRCNT values of 0, and 100 for GIPRCNT values of -100.
As to `CC(C)(C)c1cc(NC(=O)Cc2ccc(-c3cnc4cc(-c5cnn(CCN6CCOCC6)c5)ccc4n3)cc2)no1`, the growth is 20% (inactive).

The test is the same for the next values; noted with them: 10 µM unless noted.
For `CC(=O)NC(Cc1ccccc1)C(=O)Oc1ccc2ccccc2c1` (stereo not given), the growth is 98.2% (inactive). Turning to `CC1=NN(c2ccccc2)C(=O)C1C(=O)c1ccccc1` (stereo not given), the growth was 98.5% (inactive). For the compound `C=C1C(=O)O[C@H]2[C@H]1CC/C(COC(=O)NC1CCC(O)CC1)=C\CC[C@@]1(C)O[C@@H]21` (stereo not given in full), the growth was -2.94% (active) and -11.8% (active). With `COc1ccccc1C(C)=O`, the growth is 113% (inactive). On to `CC(C(=O)O)n1cc(C#N)c(=O)[nH]c1=O` (stereo not given), for which the growth was 98.8% (inactive) and 93.9% (inactive). As for `CC(C)Cc1ccc(C(C)C(=O)NCc2ccc(Cn3c(=O)sn(CCCCl)c3=O)cc2)cc1` (stereo not given), the growth is 85.5% (inactive) and -52.3% (active).

Turning to `Cc1cc(C)c(N)c(Br)c1`, the growth was 95.2% (inactive) and 87.9% (inactive). `CC(=O)Nc1cccc2c1CCCC2`: the growth is 68.7% (inactive) and 75.3% (inactive). On the same count and under the same terms, in the case of `CCN(CC)CCC(CNc1c2ccc([N+](=O)[O-])cc2nc2cc(OC)c(OC)cc12)c1ccccc1` (stereo not given) it was -45% (active) and -79.4% (active); in that of `NS(=O)(=O)c1cc2c(cc1Cl)NC(C(Cl)Cl)NS2(=O)=O` (stereo not given), 96.7% (inactive) and 104% (inactive); in that of `CCCCCCCCCCCCCCCCOc1ccc(C)cc1`, 104% (inactive).

As for `CC1=C(/C=C/C(C)=C/C=C/C(C)=C/C=N/NC(=S)NC(=S)N/N=C/C=C(C)/C=C/C=C(C)/C=C/C2=C(C)CCCC2(C)C)C(C)(C)CCC1`, the growth was -84.1% (active) and -88.9% (active).

Turning to `OCCN1CCN(CCCN2c3ccccc3Sc3ccc(Cl)cc32)CC1`, the growth is 40.5% (inactive) and 57.5% (inactive). For `Nc1nc(SC/C=C/CCl)c2[nH]cnc2n1`, the growth is 95.1% (inactive) and 86.7% (inactive).

Turning to `CC(C)(C)c1ccc(O)c(CNC2CCCCC2)c1`, the growth is 102% (inactive) and 84.8% (inactive).

On to `O=C(Nc1ccc(Br)cc1)c1cc(Br)ccc1O`, for which the growth was -13.8% (active) and 2.52% (active). Take `CCCCCCCCCCCCOc1ccccc1C=O`: the growth is 91.3% (inactive).

For `COC(=O)[C@H]1CCCN1C(=O)C1CCCN1C(=O)[C@@H](Cc1ccccc1)NC(=S)Nc1cc(C(F)(F)F)cc(C(F)(F)F)c1` (stereo not given in full), the growth is 98.6% (inactive) and 78.1% (inactive). Consider `COc1cc(/C=N/Nc2nc3c([nH]2)c(=O)n(C)c(=O)n3C)ccc1O`, for which the growth is 87.8% (inactive) and 95.7% (inactive). As to `COc1ccc(NC(=S)Nc2ccccn2)cc1`, the growth was 98.4% (inactive). Consider `CCN(CC)C(=O)c1cccnc1`, for which the growth is 98.9% (inactive). For the compound `CC1=C[C@H]2c3c(c(O)c(O)c4oc5cc(O)cc(O)c5c(=O)c34)[C@H](c3cc(O)c(O)c4oc5cc(O)cc(O)c5c(=O)c34)[C@H]2C(C)(C)C1`, the growth is -50.7% (active) and -52.7% (active).

`COc1cc2c(c(OC)c1OC)-c1ccc(OC)c(=O)cc1[C@@H](NC(C)=O)CC2`: the growth was 15.4% (inactive) and -6.78% (active) and -64.2% (active). Still for that read-out and setting: in the case of `O=C1OC2(c3ccccc31)c1ccc(O)c(O)c1Oc1c2ccc(O)c1O` it was 89.8% (inactive) and 84.1% (inactive). The same measure, in the same setting: in the case of `O=c1c2ccccc2nc2n1Cc1nc3ccccc3c(=O)n1C2` it was 89.9% (inactive) and 93.3% (inactive). Still for that read-out and setting: in the case of `CC(=O)c1ccccc1O` it was 108% (inactive) and 88.4% (inactive) and 111% (inactive); in that of `O=[N+]([O-])c1ccc(Oc2ccccc2)cc1`, 108% (inactive) and 103% (inactive). For the compound `CC(=O)c1ccc2c(c1)N(CCCN1CCN(CCO)CC1)c1ccccc1S2`, the growth is 67.3% (inactive) and 35.3% (inactive).

Regarding `Cc1ccc(NCSc2ccc(Cl)cc2)cc1`, the growth was 29% (inactive) and 47.1% (inactive). On to `Cc1cc(=O)[nH]c(O)c1C#N`, for which the growth is 101% (inactive) and 96.9% (inactive). On to `CC(=O)Nc1ccc(O)cc1`, for which the growth is 94.3% (inactive) and 47% (inactive). Same read-out and setting: in the case of `COC(=O)/C=C/c1cc(O)c2c(c1)C(C(=O)OC)C(c1ccc(O)c(O)c1)O2` (stereo not given) it was 1.09% (active) and 0.933% (active); in that of `O=C(N/N=C/c1cccc2ccccc12)C1CC1`, 98.8% (inactive) and 103% (inactive). On to `COc1ccc(Cn2c(NCCN=C(N)N)nc(=O)n(Cc3ccc(F)cc3)c2=O)cc1`, for which the growth is 90.2% (inactive) and 97.2% (inactive).

As to `ClC/C=C/CSc1ncnc2nc[nH]c12`, the growth is 102% (inactive) and 77.3% (inactive).

For `O=[N+]([O-])c1ccc(N/N=C\c2cc(Br)ccc2O)nc1`, the growth was 6.57% (active) and 7.63% (active). Regarding `CCCCCN(CCCCC)CC(O)c1cc2c(c3ccccc13)CCCC2` (stereo not given), the growth is 53% (inactive) and 50.1% (inactive). Consider `CC1CCCc2sc3nc(NNC(=O)c4cnccn4)n(-c4ccccc4)c(=O)c3c21` (stereo not given), for which the growth is -10.4% (active) and 6.49% (active).

Staying with this test, now noted: 30 µM.
On to `CC(C)(C)c1cc(NC(=O)Cc2ccc(-c3cnc4cc(-c5cnn(CCN6CCOCC6)c5)ccc4n3)cc2)no1`, for which the growth is 27% (inactive).
